Compounds without any hit were thinned out: in the full panel of roughly 83,000, 20% have a hit.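 96-well plates, one dose, 48 hours. Percent growth reported; active if below 10.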 A number with no mark means an inactive call. Calls of active or inactive are those of the source.
test system: IGROV1 ovarian; assay: NCI-60 one-dose screen, 48 h (100 = growth as untreated, 0 = no growth, -100 = all killed); settings: 10 µM

**Q.** With O=C(COc1ccc(-c2nc3ccccc3[nH]2)cc1)N=Nc1c(O)[nH]c2ccccc12 as the compound, how does the growth read?
**A.** Its growth is 99.5%.

**Q.** For C[C@]12CC[C@H]3[C@@H](CC=C4C[C@@H](O)CC[C@@]43C)[C@@H]1CC[C@@H]2C(=O)C/C=N/O, which growth is on record?
**A.** The growth was 76.7%.

**Q.** With COc1ccc(N2CCN(c3nc(-c4ccccc4)c(C#N)c(=O)[nH]3)CC2)cc1 as the compound, how does the growth read?
**A.** Its growth is 101%.

**Q.** How did the growth turn out when CCCCCCCCCCCC(=O)NCCCN(C)C was run?
**A.** Its growth is 92%.

**Q.** COc1cccc(-c2nnc(COc3ccc(-c4nc5ccccc5[nH]4)cc3OC)o2)c1 was tested. Which growth did it give?
**A.** The growth was 101%.

**Q.** Which growth does the source give for N/C(=N\O)c1cn(C2OC(CO)C(O)C2O)c2ncnc(N)c12 (stereo unspecified) here?
**A.** The growth was -13.7% (active).

**Q.** With Nc1ccc(C2=CC(c3ccc(Cl)cc3)N3C=CSC3=N2)cc1 (stereo unspecified) as the compound, how does the growth read?
**A.** The growth was -88.8% (active).

**Q.** With O=[N+]([O-])c1cc2ncccc2c2ncccc12 as the compound, how does the growth read?
**A.** The growth was 56.3%.

**Q.** Which growth does the source give for O=C(CCc1ccccc1)N1CCN(C(=O)CCc2ccccc2)CC1 here?
**A.** Its growth is 99.7%.

**Q.** With COc1ccc(CCc2nc3cc(-c4c(C)noc4C)ccc3n2CCN2CCOCC2)cc1 as the compound, how does the growth read?
**A.** Its growth is 48.3%.

**Q.** Which growth does the source give for CCOC(=O)C(=O)Cc1cccnn1 here?
**A.** The growth was 109%.

**Q.** How did the growth turn out when FC(F)(F)c1ccc(-c2nc(-c3nc4cc(Cl)c(Cl)cc4[nH]3)c3ccccn23)cc1 was run?
**A.** Its growth is 66.3%.

**Q.** For COc1cc(CSc2nc3ccc(C)cc3c(=O)n2-c2ccccc2)cc(OC)c1OC, which growth is on record?
**A.** Its growth is 33.2%.

**Q.** Which growth does the source give for CC(C)C[C@H](NC(=O)Cn1ccc2ccccc2c1=O)B(O)O here?
**A.** The growth was 107%.

**Q.** With CCCCC(=O)N(c1ccc(Nc2c3ccccc3nc3cc([N+](=O)[O-])ccc23)cc1)S(C)(=O)=O as the compound, how does the growth read?
**A.** Its growth is 48.7%.

**Q.** For N#Cc1ncc(-c2cc(F)ccc2F)c(NC2CCCCCC2)n1, which growth is on record?
**A.** The growth was 86%.

**Q.** For Cc1nnc2c3nnc(-c4ccc(Cl)cc4)n3c3ccccc3n12, which growth is on record?
**A.** Its growth is 91.8%.

**Q.** How did the growth turn out when O=CNc1c(Cl)cc2c(c1Cl)Cc1cc([N+](=O)[O-])ccc1-2 was run?
**A.** The growth was 38.6%.

**Q.** With O=C(Nc1ccc(OS(=O)(=O)Cc2ccccc2)cc1)C12CC3CC(CC(C3)C1)C2 as the compound, how does the growth read?
**A.** The growth was 97.8%.

**Q.** Which growth does the source give for COc1cc(CSc2nc3ccc(C)cc3c(=O)n2Cc2ccccc2)cc(OC)c1OC here?
**A.** The growth was 24.3%.

**Q.** For CC(=O)[C@H]1CC[C@H]2[C@@H]3CC[C@@H]4CC=C(C=O)C[C@]4(C)[C@H]3CC[C@]12C, which growth is on record?
**A.** The growth was 89.4%.

**Q.** With O=[N+]([O-])c1ccc(Br)o1 as the compound, how does the growth read?
**A.** The growth was 101%.

**Q.** With CCc1nn2c(-c3cc(OC)c(OC)c(OC)c3)c(-c3cc(OC)c(OC)c(OC)c3)nc2s1 as the compound, how does the growth read?
**A.** Its growth is 88.8%.

**Q.** For N#Cc1c2c([nH]c(=O)c1C(N)=O)CCCCC2, which growth is on record?
**A.** The growth was 102%.

**Q.** COC(=O)[C@]12CC[C@@H](C)[C@H](C)[C@@H]1C1=CC[C@@H]3[C@@]4(C)CC(=O)[C@H](O)[C@@]5(C)COC(=C45)C[C@@]3(C)[C@]1(C)CC2 was tested. Which growth did it give?
**A.** The growth was -44.9% (active).

**Q.** How did the growth turn out when C=CCNCCCN1C(=O)c2ccc3c4c(ccc(c24)C1=O)C(=O)N(CCCNCC=C)C3=O was run?
**A.** The growth was -70.3% (active).

**Q.** With COc1ccc(Cn2cc3c(c2-c2cc(OC)c(OC)c(OC)c2)CCc2cnoc2-3)cc1N as the compound, how does the growth read?
**A.** Its growth is 7.25% (active).

**Q.** How did the growth turn out when Cc1ccc2nc(-c3ccc(OCC(=O)N=Nc4c(O)[nH]c5ccccc45)cc3)[nH]c2c1 was run?
**A.** The growth was 85.8%.

**Q.** With COc1cc(OC)cc(-c2n/c(=C\c3c(O)[nH]c4ccc(OC)cc34)cc3c2=Nc2ccccc2-3)c1 as the compound, how does the growth read?
**A.** Its growth is 86.5%.

**Q.** With O=c1ccc2nc(-c3ccccc3)nn(-c3ccccc3)c-2c1 as the compound, how does the growth read?
**A.** The growth was 2.66% (active).

**Q.** How did the growth turn out when NS(=O)(=O)c1ccc(N2N=C(c3ccc(-c4ccccc4)cc3)CC2c2ccc(Cl)cc2)cc1 (stereo unspecified) was run?
**A.** The growth was 88.1%.

**Q.** For O=C(NC1CCCC1)c1ccc(N2CCC(NCc3cccc(C(F)(F)F)c3)CC2)cc1, which growth is on record?
**A.** Its growth is 94.1%.

**Q.** COc1cc(OC)cc(-c2ccc(-c3ccc(C(=N)N)cn3)o2)c1 was tested. Which growth did it give?
**A.** Its growth is 27%.

**Q.** COc1ccc(-c2oncc2-c2cc(OC)c3c(c2)OCO3)cc1 was tested. Which growth did it give?
**A.** The growth was 53.3%.

**Q.** COc1cc2ccnc(C=O)c2cc1OC was tested. Which growth did it give?
**A.** Its growth is 70.5%.

**Q.** N#Cc1ccc(-n2cnc(NC(=O)[C@H]3CCN(C#N)C3)c2)cc1 was tested. Which growth did it give?
**A.** Its growth is 20.8%.

**Q.** Oc1ccccc1-c1nnc(Cn2c(Cc3cccc4ccccc34)nc3ccccc32)o1 was tested. Which growth did it give?
**A.** Its growth is 111%.

**Q.** Fc1ccc(Nc2ccnc(N3CCN(c4ccnc5cc(Cl)ccc45)CC3)n2)cc1 was tested. Which growth did it give?
**A.** The growth was 43.7%.

test system: OVCAR-3 ovarian; assay: as above; settings: 10 µM

**Q.** How did the growth turn out when O=C(COc1ccc(-c2nc3ccccc3[nH]2)cc1)N=Nc1c(O)[nH]c2ccccc12 was run?
**A.** Its growth is 62.5%.

**Q.** Which growth does the source give for C[C@]12CC[C@H]3[C@@H](CC=C4C[C@@H](O)CC[C@@]43C)[C@@H]1CC[C@@H]2C(=O)C/C=N/O here?
**A.** Its growth is 89.8%.

**Q.** Which growth does the source give for COc1ccc(N2CCN(c3nc(-c4ccccc4)c(C#N)c(=O)[nH]3)CC2)cc1 here?
**A.** The growth was 103%.

**Q.** With CCCCCCCCCCCC(=O)NCCCN(C)C as the compound, how does the growth read?
**A.** The growth was 108%.

**Q.** Which growth does the source give for COc1cccc(-c2nnc(COc3ccc(-c4nc5ccccc5[nH]4)cc3OC)o2)c1 here?
**A.** The growth was 102%.

**Q.** With N/C(=N\O)c1cn(C2OC(CO)C(O)C2O)c2ncnc(N)c12 (stereo unspecified) as the compound, how does the growth read?
**A.** Its growth is -18.3% (active).

**Q.** For Nc1ccc(C2=CC(c3ccc(Cl)cc3)N3C=CSC3=N2)cc1 (stereo unspecified), which growth is on record?
**A.** The growth was -63.1% (active).

**Q.** For O=[N+]([O-])c1cc2ncccc2c2ncccc12, which growth is on record?
**A.** The growth was 84.5%.

**Q.** For O=C(CCc1ccccc1)N1CCN(C(=O)CCc2ccccc2)CC1, which growth is on record?
**A.** Its growth is 118%.

**Q.** How did the growth turn out when COc1ccc(CCc2nc3cc(-c4c(C)noc4C)ccc3n2CCN2CCOCC2)cc1 was run?
**A.** Its growth is 3.29% (active).

**Q.** CCOC(=O)C(=O)Cc1cccnn1 was tested. Which growth did it give?
**A.** The growth was 122%.

**Q.** How did the growth turn out when FC(F)(F)c1ccc(-c2nc(-c3nc4cc(Cl)c(Cl)cc4[nH]3)c3ccccn23)cc1 was run?
**A.** Its growth is 52.7%.

**Q.** How did the growth turn out when COc1cc(CSc2nc3ccc(C)cc3c(=O)n2-c2ccccc2)cc(OC)c1OC was run?
**A.** Its growth is -1.43% (active).

**Q.** CC(C)C[C@H](NC(=O)Cn1ccc2ccccc2c1=O)B(O)O was tested. Which growth did it give?
**A.** The growth was 42.3%.

**Q.** With CCCCC(=O)N(c1ccc(Nc2c3ccccc3nc3cc([N+](=O)[O-])ccc23)cc1)S(C)(=O)=O as the compound, how does the growth read?
**A.** The growth was 88.3%.

**Q.** How did the growth turn out when N#Cc1ncc(-c2cc(F)ccc2F)c(NC2CCCCCC2)n1 was run?
**A.** Its growth is 103%.

**Q.** Cc1nnc2c3nnc(-c4ccc(Cl)cc4)n3c3ccccc3n12 was tested. Which growth did it give?
**A.** Its growth is 104%.

**Q.** Which growth does the source give for O=CNc1c(Cl)cc2c(c1Cl)Cc1cc([N+](=O)[O-])ccc1-2 here?
**A.** Its growth is 41%.

**Q.** Which growth does the source give for O=C(Nc1ccc(OS(=O)(=O)Cc2ccccc2)cc1)C12CC3CC(CC(C3)C1)C2 here?
**A.** The growth was 80.2%.

**Q.** For COc1cc(CSc2nc3ccc(C)cc3c(=O)n2Cc2ccccc2)cc(OC)c1OC, which growth is on record?
**A.** Its growth is -22.7% (active).

**Q.** With CC(=O)[C@H]1CC[C@H]2[C@@H]3CC[C@@H]4CC=C(C=O)C[C@]4(C)[C@H]3CC[C@]12C as the compound, how does the growth read?
**A.** Its growth is 107%.

**Q.** With O=[N+]([O-])c1ccc(Br)o1 as the compound, how does the growth read?
**A.** Its growth is 111%.

**Q.** For CCc1nn2c(-c3cc(OC)c(OC)c(OC)c3)c(-c3cc(OC)c(OC)c(OC)c3)nc2s1, which growth is on record?
**A.** Its growth is 93.4%.

**Q.** How did the growth turn out when N#Cc1c2c([nH]c(=O)c1C(N)=O)CCCCC2 was run?
**A.** The growth was 113%.

**Q.** Which growth does the source give for COC(=O)[C@]12CC[C@@H](C)[C@H](C)[C@@H]1C1=CC[C@@H]3[C@@]4(C)CC(=O)[C@H](O)[C@@]5(C)COC(=C45)C[C@@]3(C)[C@]1(C)CC2 here?
**A.** Its growth is -84.7% (active).

**Q.** C=CCNCCCN1C(=O)c2ccc3c4c(ccc(c24)C1=O)C(=O)N(CCCNCC=C)C3=O was tested. Which growth did it give?
**A.** Its growth is -18.1% (active).

**Q.** Which growth does the source give for COc1ccc(Cn2cc3c(c2-c2cc(OC)c(OC)c(OC)c2)CCc2cnoc2-3)cc1N here?
**A.** The growth was 1.74% (active).

**Q.** How did the growth turn out when Cc1ccc2nc(-c3ccc(OCC(=O)N=Nc4c(O)[nH]c5ccccc45)cc3)[nH]c2c1 was run?
**A.** The growth was 26.5%.

**Q.** With COc1cc(OC)cc(-c2n/c(=C\c3c(O)[nH]c4ccc(OC)cc34)cc3c2=Nc2ccccc2-3)c1 as the compound, how does the growth read?
**A.** The growth was 94.6%.

**Q.** With O=c1ccc2nc(-c3ccccc3)nn(-c3ccccc3)c-2c1 as the compound, how does the growth read?
**A.** Its growth is -98.1% (active).

**Q.** Which growth does the source give for NS(=O)(=O)c1ccc(N2N=C(c3ccc(-c4ccccc4)cc3)CC2c2ccc(Cl)cc2)cc1 (stereo unspecified) here?
**A.** The growth was 94.3%.

**Q.** O=C(NC1CCCC1)c1ccc(N2CCC(NCc3cccc(C(F)(F)F)c3)CC2)cc1 was tested. Which growth did it give?
**A.** Its growth is 90.4%.

**Q.** With COc1cc(OC)cc(-c2ccc(-c3ccc(C(=N)N)cn3)o2)c1 as the compound, how does the growth read?
**A.** Its growth is 19.4%.

**Q.** How did the growth turn out when COc1ccc(-c2oncc2-c2cc(OC)c3c(c2)OCO3)cc1 was run?
**A.** Its growth is 7.36% (active).

**Q.** How did the growth turn out when COc1cc2ccnc(C=O)c2cc1OC was run?
**A.** Its growth is 24.9%.

**Q.** N#Cc1ccc(-n2cnc(NC(=O)[C@H]3CCN(C#N)C3)c2)cc1 was tested. Which growth did it give?
**A.** Its growth is 11.4%.

**Q.** Oc1ccccc1-c1nnc(Cn2c(Cc3cccc4ccccc34)nc3ccccc32)o1 was tested. Which growth did it give?
**A.** Its growth is 101%.

**Q.** With Fc1ccc(Nc2ccnc(N3CCN(c4ccnc5cc(Cl)ccc45)CC3)n2)cc1 as the compound, how does the growth read?
**A.** Its growth is 44.1%.
